Measurements as given in PubChem BioAssay AID602144 (Vanderbilt Specialized Chemistry Center, 2011).
“And” between values parts separate entries of the source, which are not always exact repeats. Equal values may be shown once. The source made the active and inactive calls. No stated cut-off is given here; in the data, active means remaining activity below about 50%; inactive means the rest.

target: Phospholipase D1 (Homo sapiens) (UniProt Q13393); assay: cellular phospholipase D1 activity inhibition – Calu-1 cells, single concentration (AID 602144); conditions: cellular PLD1 activity, stronger effect = lower value;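 further: tested at 200 nM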
Sequence (Q13393 whole entry, looked up): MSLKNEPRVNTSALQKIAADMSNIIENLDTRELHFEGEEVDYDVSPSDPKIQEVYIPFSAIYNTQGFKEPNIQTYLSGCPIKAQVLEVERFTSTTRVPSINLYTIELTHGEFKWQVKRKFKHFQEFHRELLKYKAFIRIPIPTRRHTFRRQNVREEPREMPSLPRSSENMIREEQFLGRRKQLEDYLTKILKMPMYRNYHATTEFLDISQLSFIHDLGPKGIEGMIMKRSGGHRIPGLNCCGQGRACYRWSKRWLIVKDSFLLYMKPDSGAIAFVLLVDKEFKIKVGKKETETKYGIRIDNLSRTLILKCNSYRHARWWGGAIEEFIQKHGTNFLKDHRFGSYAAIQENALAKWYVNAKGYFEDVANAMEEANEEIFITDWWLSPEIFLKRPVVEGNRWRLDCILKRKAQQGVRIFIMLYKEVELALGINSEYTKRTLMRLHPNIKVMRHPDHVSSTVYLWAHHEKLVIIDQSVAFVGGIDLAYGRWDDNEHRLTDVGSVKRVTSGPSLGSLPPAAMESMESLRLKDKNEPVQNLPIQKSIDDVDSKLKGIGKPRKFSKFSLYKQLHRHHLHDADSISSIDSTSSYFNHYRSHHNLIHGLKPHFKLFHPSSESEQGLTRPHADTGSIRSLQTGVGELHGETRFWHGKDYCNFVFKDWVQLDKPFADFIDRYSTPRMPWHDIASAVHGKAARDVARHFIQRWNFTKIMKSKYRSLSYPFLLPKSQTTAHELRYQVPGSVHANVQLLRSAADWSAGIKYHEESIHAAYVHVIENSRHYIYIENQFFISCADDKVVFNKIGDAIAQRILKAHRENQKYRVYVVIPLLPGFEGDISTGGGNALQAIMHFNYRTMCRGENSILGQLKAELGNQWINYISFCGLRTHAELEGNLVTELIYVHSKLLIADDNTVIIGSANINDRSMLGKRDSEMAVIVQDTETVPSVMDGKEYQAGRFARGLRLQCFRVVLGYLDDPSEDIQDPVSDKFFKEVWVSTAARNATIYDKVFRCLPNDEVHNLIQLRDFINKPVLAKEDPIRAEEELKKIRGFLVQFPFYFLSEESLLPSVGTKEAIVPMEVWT
Sequence (Q13393 whole entry, looked up): as above

Row | Compound | remaining activity
1 | O=C(NCCN1CCC2(CC1)C(=O)NCN2c1ccccc1)c1cscn1 | 92.4% (inactive)
2 | C[C@@H](CN1CCC2(CC1)C(=O)NCN2c1ccc(F)c(F)c1)NC(=O)c1ccc(Cl)cc1 | 6.51% (active)
3 | O=C1NCN(c2ccccc2)C12CCN(CCN1CCCC1)CC2 | 116% (inactive)
4 | CCCCOc1ccc(C(=O)NCCN2CCC3(CC2)C(=O)NCN3c2cccc(F)c2)cc1 | 110% (inactive)
5 | O=C(c1cnc2ccccc2c1)N1CC(N2CCC(n3c(=O)[nH]c4ccccc43)CC2)C1 | 119% (inactive)
6 | COc1cc(OC)cc(C(=O)NCCN2CCC3(CC2)C(=O)NCN3c2cccc(F)c2)c1 | 97% (inactive)
7 | O=C(NCCN1CCC2(CC1)C(=O)NCN2c1cccc(F)c1)c1cccc(F)c1 | 100% (inactive)
8 | O=C(NCCN1CCC2(CC1)C(=O)NCN2c1cccc(Cl)c1)c1ccc(F)cc1 | 79.6% (inactive)
9 | CCCCCC(=O)NCCN1CCC2(CC1)C(=O)NCN2c1cccc(F)c1 | 109% (inactive)
10 | O=C(N[C@@H](Cc1ccccc1)CN1CCC2(CC1)C(=O)NCN2c1ccccc1)c1ccc(F)c(F)c1 | 75.5% (inactive)
11 | C[C@@H](CN1CCC2(CC1)C(=O)N(Cc1ccccc1)c1ccccc12)NC(=O)c1ccc2ccccc2c1 | 90.4% (inactive)
12 | CC1(C)C(C(=O)NCCN2CCC3(CC2)C(=O)NCN3c2ccccc2)C1(C)C | 104% (inactive)
13 | O=C(NCCN1CCC2(CC1)C(=O)NCN2c1ccc(Br)cc1)c1cc2cc(F)ccc2[nH]1 | 55.7% (inactive)
14 | O=C(CCN1CCC2(CC1)C(=O)NCN2c1ccccc1)Nc1ccc(F)c(F)c1 | 125% (inactive)
15 | O=C(NCCN1CCC2(CC1)C(=O)NCN2c1ccccc1)c1cccc(F)n1 | 138% (inactive)
16 | O=C(c1cnc2ccccc2c1)N1CCC[C@@H]1CN1CCC2(CC1)C(=O)NCN2c1ccccc1 | 107% (inactive)
17 | O=C(NCCCN1CCC2(CC1)C(=O)NCN2c1ccccc1)c1ccc2ccccc2c1 | 81% (inactive)
18 | COc1cc(C(=O)NCCN2CCC3(CC2)C(=O)NCN3c2ccccc2)ccc1N | 103% (inactive)

Row | Compound | remaining activity
19 | O=C(NCCN1CCC2(CC1)C(=O)NCN2c1ccc(F)cc1)c1ccc(F)cc1 | 78.2% (inactive)
20 | CC(C)[C@@H](CN1CCC2(CC1)C(=O)NCN2c1ccccc1)NC(=O)c1cnc2ccccc2c1 | 18.3% (active)
21 | O=C(NCCN1CCC2(CC1)C(=O)NCN2c1ccccc1)c1cnc2ccccc2n1 | 96.5% (inactive)
22 | O=C(CCN1CCC2(CC1)C(=O)NCN2c1ccccc1)Nc1cnc2ccccc2c1 | 123% (inactive)
23 | COc1ccc(CC(=O)NCCN2CCC3(CC2)C(=O)NCN3c2cccc(F)c2)cc1OC | 108% (inactive) and 107% (inactive)
24 | O=C(NCCN1CCC2(CC1)C(=O)NCN2c1ccc(Br)cc1)c1ccc2ccccc2c1 | 92.7% (inactive)
25 | O=C(CCN1CCC2(CC1)C(=O)NCN2c1ccccc1)Nc1ccc(F)cc1 | 125% (inactive)
26 | O=C(NCCN1CCC2(CC1)C(=O)NCN2c1ccccc1)c1ccc(-c2ccccc2)o1 | 132% (inactive)
27 | O=C(NCCN1CCC2(CC1)C(=O)NCN2c1ccc(Cl)cc1)c1cc2ccccc2[nH]1 | 61.5% (inactive)
28 | C[C@@H](CN1CCC2(CC1)C(=O)NCN2c1ccccc1)NC(=O)c1ccc(F)c(F)c1 | 34.3% (active)
29 | O=C(NCCN1CCC2(CC1)C(=O)NCN2c1ccccc1)C(c1ccccc1)c1ccccc1 | 99.2% (inactive)
30 | O=C(NCCN1CCC2(CC1)C(=O)NCN2c1ccccc1)c1cccnn1 | 105% (inactive)
31 | O=C(NCCN1CCC2(CC1)C(=O)NCN2c1ccc(Cl)cc1)c1ccc2ccccc2c1 | 103% (inactive)
32 | O=C(CCN1CCC2(CC1)C(=O)NCN2c1ccccc1)Nc1ccc(Cl)cc1 | 122% (inactive)
33 | O=C(NCCN1CCC2(CC1)C(=O)NCN2c1cccc(F)c1)c1ccc(-c2ccccc2)cc1 | 93% (inactive)
34 | O=C(NCCN1CCC2(CC1)C(=O)NCN2c1cccc(Br)c1)c1ccc2ccccc2c1 | 76.6% (inactive)
35 | C[C@@H](CN1CCC2(CC1)C(=O)NCN2c1ccc(F)c(F)c1)NC(=O)c1cnc2ccccc2c1 | 5.04% (active)
36 | O=C(NCCN1CCC2(CC1)C(=O)NCN2c1ccc(Cl)cc1)c1ccc(Cl)cc1 | 103% (inactive)
